Assay results: ChEMBL document CHEMBL3988442, “University of Dundee, Small-Polar-MMV Screening Library” (2021)
Hit rate of the full screen: of about 48,000 compounds, about 13,000 (27%) showed an effect of 50% or more. This is one part of the list.

tested on: Wolbachia pipientis; assay: Anti-Wolbachia Cell-Based Screen; type: functional; parameters: scale not given: in the data most compounds retested in dose-response had high values; conditions: 5 µM

Row | SMILES | Percent Effect [%]
1 | CCC(O)CN1CCN(C(=O)c2cccc3[nH]ncc23)CC1 (stereo not given) | 10.02
2 | CCOc1ccc2[nH]c(=O)c(CN3CCC(O)CC3)cc2c1 | -5.024
3 | COc1ccc(-c2cc(-c3nc(CN4CCN(C)CC4)no3)[nH]n2)cc1 | -0.5802
4 | Cc1cnc(N2CC3(CCN(C(=O)c4ccoc4)C3)C2)nc1 | -4.182
5 | CCCc1cc(C(=O)N2CCCC(n3ccnc3C)C2)[nH]n1 (stereo not given) | -7.935
6 | CC(C)n1ccc(=O)nc1SC1CCN(c2ccccc2F)C1=O (stereo not given) | -4.763
7 | COc1cc(CN2CC(=O)N(c3ccc(C)cc3)CC2C)cc(OC)c1 (stereo not given) | -3.228
8 | CCN1CCC(c2nc3ccc(NC4CCC4)cn3n2)CC1.O=C(O)C(F)(F)F | 79.67
9 | CC(C)c1ocnc1C(=O)N1CCCC(c2ccn[nH]2)C1 (stereo not given) | -7.734
10 | O=C(NCC1(c2ccc(F)cc2)CC1)N1CCC2(CCOC2)C1 (stereo not given) | -4.934
11 | CO[C@@H]1CN(c2ccccc2)S(=O)(=O)[C@@]12CCN(C(=O)N(C)C)C2 | 88.6
12 | CCOC1COC2(CCN(Cc3ccco3)CC2)C1.O=C(O)C(F)(F)F (stereo not given) | -20.65
13 | Cc1nnc2n1CCN(C(=O)COCCOc1ccccc1)C2 | 6.355
14 | Cc1cnn(CC(C)NCc2csc(-c3cnn(C)c3)n2)c1 (stereo not given) | 15.88
15 | CN1CCC(C(=O)NCCC2CN(c3cnn(C)c(=O)c3)CCO2)CC1 (stereo not given) | 98.07
16 | N#Cc1cccc(S(=O)(=O)NC(=O)COc2ccc3c(c2)CCC3)c1 | -8.201
17 | CN1CCN([C@@H]2CCN(C(N)=O)[C@H]2Cc2ccccc2)CC1 | -47.59
18 | Cn1cc(N2C(=O)CC[C@@H]3[C@H]2CCN3Cc2nccs2)cn1.O=C(O)C(F)(F)F | 92.26
19 | Cn1cc(CN2CC3(CCN(C(=O)c4ccoc4)C3)C2)cn1 | 3.005
20 | CS(=O)(=O)N1CCC2(CCN(C(=O)c3cccs3)CC2)CC1 | 95.21
21 | CO[C@@H]1CCN(c2ncccn2)[C@H]1Cc1ccccc1 | -5.923
22 | Cc1nn(CC(=O)O)c(C)c1NS(=O)(=O)c1cccc2ccccc12 | 85.86
23 | CC(=O)NCc1noc2c1CN(Cc1ccsc1)CC2 | -0.8794
24 | Cc1cc(CNC(=O)NCc2cccs2)no1 | 116.2

Row | SMILES | Percent Effect [%]
25 | CNc1cnc(CC2COCCN(CCOc3ccccc3)C2)cn1 (stereo not given) | 158.8
26 | Cc1ccc(=O)n(CC2(O)CCN(Cc3cnc(N(C)C)nc3)CC2)n1 | 82.15
27 | NCC(=O)N1CCC(c2cncc(Oc3cccnc3)n2)CC1 | 115.4
28 | CCOC(=O)[C@]12CCCN(Cc3nccs3)C[C@H]1CN(CCOC)C2.O=C(O)C(F)(F)F.O=C(O)C(F)(F)F | -1.05
29 | Cn1cc(-c2cc(-c3cnn(C)c3)n(CC(=O)NC3CC3)n2)cn1 | 98.73
30 | Cc1nnc2n1CCN(C(C(=O)NC1CC1)c1ccccc1)C2 (stereo not given) | -4.736
31 | CCCN(Cc1cnn(C)c1)CC1CCCN(S(C)(=O)=O)C1 (stereo not given) | -6.058
32 | COCCc1noc(CN2CCC3(CCCO3)CCC2=O)n1 (stereo not given) | -3.143
33 | Cc1nocc1C(=O)N1CCc2c(CN(C)C(C)C)n[nH]c2C1 | -1.781
34 | Cc1cc(C)nc(NC(=O)C(C)Oc2ccc3c(c2)OCO3)n1 (stereo not given) | 15.82
35 | COCCN1CCC(C(=O)N(C)Cc2cccc(Cl)c2)C1 (stereo not given) | -62.62
36 | O=C(Cc1cccs1)N1CCCCC1c1ccn2ccnc2n1 (stereo not given) | 83.71
37 | CCCC1(CNCc2ncc[nH]2)CCC1 | -4.212
38 | Cc1ccccc1Cc1nc(CSc2nnc(N)n2C2CC2)no1 | 8.42
39 | O=C(NC1CC1)C1CCCN(c2cccc(C(F)(F)F)n2)C1 (stereo not given) | -13
40 | COCCN(Cc1ccccn1)C(=O)CC1OCCc2ccccc21 (stereo not given) | -5.998
41 | Cc1nn2cccnc2c1C(=O)NCc1ccccc1OCC1CC1 | 6.014
42 | O=C(O)C(F)(F)F.O=C1CC2(CCN(CC3CC3)C2)CN1c1cccc(F)c1 (stereo not given) | -1.195
43 | CN(Cc1ccco1)C[C@H]1OC[C@@H]2CCN(Cc3ccsc3)C[C@@H]21.O=C(O)C(F)(F)F.O=C(O)C(F)(F)F | -7.864
44 | CSc1ncccc1C(=O)N(CCO)Cc1ccccc1 | 110.2
45 | Cc1nccn1-c1ccc(=O)n(CCNC(=O)c2cccs2)n1 | 125.6
46 | O=C(CCc1nc(Cl)n[nH]1)N[C@H]1CC[C@H]1NC1Cc2ccccc2C1 | -20.04
47 | COc1ncccc1CN1Cc2nccn2CC(CN2CCCC2)C1 (stereo not given) | 87.46
48 | CCn1ncnc1C(C)Nc1cc(C2CCNCC2)nc(C)n1 (stereo not given) | 90.92

Row | SMILES | Percent Effect [%]
49 | Cc1ccccc1CC(C)(C)NC(=O)CCOc1cccc(C(N)=O)c1 | -6.35
50 | Cc1ncc(CNC(=O)N(C)Cc2ccc([S+](C)[O-])cc2)s1 (stereo not given) | -5.78
51 | O=C(CN1CCCC1Cn1cncn1)NCCOc1ccccc1 (stereo not given) | 108.3
52 | CN(CCCc1cnn(C)c1)Cc1cc2n(n1)CCCN(C)C2 | 94.13
53 | CCOCc1ccccc1NC(=O)NC1CCN(c2ccccc2)C1 (stereo not given) | 9.486
54 | CN1CCCN(C(=O)NCCNc2cnccn2)CC1 | 104.7
55 | COc1ccc(C(CO)NC(=O)Nc2cccc(C(C)=O)c2)cc1 (stereo not given) | -19.79
56 | CN(Cc1csc(-c2cccs2)n1)Cc1cccnc1N | 16.69
57 | CCCc1c(C(=O)N2CCN(Cc3ccccn3)CC2)cnn1C | 12.63
58 | CC(NS(=O)(=O)CCCC#N)c1cccc(-n2cccn2)c1 (stereo not given) | -70.87
59 | c1cncc(-c2nnc(C3(c4ccc5c(c4)OCO5)CCOCC3)o2)c1 | 0.6275
60 | CCCn1ncnc1C(C)NC(=O)CC1CCN(C(C)C)CC1 (stereo not given) | -1.645
61 | O=C(c1cccs1)N1CCC(Cn2nc(-c3ccco3)ccc2=O)CC1 | -6.925
62 | O=C(c1ccccn1)N1CCC(S(=O)(=O)c2ccccc2)C1 (stereo not given) | 101.3
63 | COC(=O)C(c1cc(F)ccc1F)N(C)C(=O)c1cccnc1O (stereo not given) | 1.784
64 | Cn1ccc(C(=O)N2CCC(Cc3cnc4[nH]ccc4c3)CC2)n1 | -9.979
65 | COc1c(CNCc2ccc(Cn3cccn3)cc2)c(C)nn1C | -21.67
66 | Cn1ccnc1SCCNC(=O)c1c[nH]nc1C1CCCCC1 | -10.23
67 | CC(CNC(=O)c1cnc[nH]1)Oc1ccc(Cl)cc1 (stereo not given) | 110.7
68 | NC(=O)CC1CCN(C(=O)CCOc2ccc(Cl)cc2)CC1 | -10.96
69 | CCc1nnc(N2C[C@@H](NC(C)=O)[C@H](c3ccc(C)o3)C2)s1 | 0.4936
70 | O=C(NC[C@H]1CCCC[C@H]1O)c1ccc2nc(-c3ccco3)[nH]c2c1 | 114.7
71 | CC(C)C1CN(S(=O)(=O)N2CCCC2)CCCN1Cc1ccc(F)cc1 (stereo not given) | -9.548
72 | C1Cc2nc(CCNc3nc(C4CC4)nc4c3CCNCC4)sc2C1 | 0.8801

Row | SMILES | Percent Effect [%]
73 | CN(C)C(=O)N1CCC2(CC(=O)N(c3ccc4c(c3)OCO4)C2)C1 (stereo not given) | 3.437
74 | COC(=O)c1ccc(CNC(C)(C)c2ccccc2OC)o1 | 5.551
75 | CC(C)c1noc(CCCC(=O)NC(C)c2nnc3n2CCC3)n1 (stereo not given) | -3.557
76 | CN(Cc1ccc(C#N)cc1)Cn1nccc1-c1cccnc1 | 11.16
77 | CC(C)CCC(=O)N1CCN(c2ncnc3nc(N)ccc23)CC1 | -4.213
78 | CSCCC1c2nc[nH]c2CCN1Cc1cncn1C (stereo not given) | -0.6967
79 | Cc1ccc(C(=O)NCC2Cc3ccccc3O2)cc1S(C)(=O)=O (stereo not given) | -52.49
80 | Cc1nc(CC(=O)N2CCOC(c3nc(C(C)(C)C)n[nH]3)C2)cs1 (stereo not given) | -6.24
81 | CNc1cc(-c2nc(CCN3CCCC3=O)no2)ccn1 | 8.6
82 | CCN(CC)C(CNCc1cc(F)cc(F)c1)c1ccco1 (stereo not given) | 4.253
83 | CC(C)=CCS(=O)(=O)Cc1ccn(-c2cccc(F)c2)n1 | -8.164
84 | COc1cc(-c2cc(N)ncn2)cc(OC)c1OC | 113.5
85 | CN(C)CCN1CCC2(CCCN(C(=O)C3CCC3)C2)CC1.O=C(O)C(F)(F)F.O=C(O)C(F)(F)F | -7.862
86 | Cc1c(-c2cnn(C)c2)nc(N)c(C#N)c1-c1ccc(CO)o1 | 0.3251
87 | CC(C)OCCOCc1cccc(NC(=O)N2CCCC(O)C2)c1 (stereo not given) | -8.695
88 | O=C(Nc1ccncc1)NC1CCN(c2ccccc2OC(F)F)C1 (stereo not given) | -11.28
89 | COC(=O)c1ccc(N2CCN(CCC(=O)NC(N)=O)C(C)C2)cc1 (stereo not given) | 4.115
90 | CN1CCCCC12CCN(c1nncs1)CC2.O=C(O)C(F)(F)F | -22.78
91 | Cn1c(Nc2ccc(F)cc2)c(C#N)c(=O)n(C)c1=O | 7.851
92 | C[C@@H]1CN(C(=O)CCc2cnn(C)c2)CC[C@@]1(O)C1CCOCC1 | -4.294
93 | Cn1cc(S(=O)(=O)NCC2CCN(C(=O)c3ccoc3)CC2)cn1 | -16.26
94 | c1ccc(Oc2ncccc2CNCc2ccccn2)cc1 | 6.646
95 | COc1cc(N2CC3(CCN(c4ncccn4)C3)C2)ncn1 | -18.99
